Source: PubChem BioAssay (NCI)
Several values for one entry are separate records, joined by “and”; a condition that tells them apart may be missing. Equal values may be shown once. Compounds without any hit were thinned out: in the full panel of roughly 83,000, 20% have a hit.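 Testing used 96-well plates and a 48-hour single-concentration exposure. Example: -40 means 40% of the starting cells died.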 Activity calls are given as the source filed them. How the source made its calls: active means growth percent below 10; inactive means the rest.

System: MDA-MB-468 breast
Assay: NCI-60 one-dose screen, 48 h (100 = growth as untreated, 0 = no growth, -100 = all killed)
Conditions: 10 µM unless noted

SMILES	growth
O=C(CCN1CCOCC1)Nc1cccc(-n2cc(-c3ccncc3)c(-c3ccc(Cl)c(O)c3)n2)c1	25.2% (inactive)
O=c1ssc(Cl)c1-c1ccccc1	97.3% (inactive)
CC1(C)CC[C@]2(C(=O)N3CCCN(CC#N)CC3)CC[C@]3(C)C(=CC[C@@H]4[C@@]5(C)CC[C@H](O)C(C)(C)[C@@H]5CC[C@]43C)[C@H]2C1	41.2% (inactive)
COc1ccc(/C=C2\SC(=Nc3cc(C)on3)NC2=O)cc1	95.6% (inactive)
O=C1CSc2ccccc2N1	112% (inactive)
COc1ccc(Nc2ncccc2NC(=O)c2cn(Cc3cccc(Oc4ccccc4)c3)nn2)cc1OC	55.6% (inactive)
C#CCNC(=O)[C@H](CC)[C@H]1CC[C@H](C)[C@H]([C@@H](C)[C@H](O)[C@H](C)C(=O)[C@H](CC)C2O[C@]3(C=CC(=O)[C@]4(CC[C@@](C)([C@H]5CC[C@](O)(CC)[C@H](C)O5)O4)O3)[C@H](C)C[C@@H]2C)O1 (stereo not given in full)	9.34% (active)
Clc1ccc2c(c1)C(c1c[nH]c3ccccc13)(c1c[nH]c3ccccc13)CCO2	86.5% (inactive)
CCCNCCC(C)=O	127% (inactive)
CCCCCCCCCCCCCCCCCCNCc1ccc(Cl)cc1	-71.9% (active)
Oc1c(Cl)cc(Cl)cc1C(c1cc(Cl)cc(Cl)c1O)C(Cl)(Cl)Cl	-30.5% (active)
CC(C)(C)c1ccc(CCO)cc1	124% (inactive)
CCCCCCCC/C=C/CCCCCCCC1=NC(C)(C)CN1CC(C)O (stereo not given)	46.7% (inactive)
COc1ccc2[nH]c(=O)c(/C=C/C(=O)c3ccccc3OC)cc2c1	16.7% (inactive)
CCOC(=O)Cn1c(-c2nonc2NC(=O)c2ccccc2F)nc2ccccc21	76% (inactive)
O=C(Nc1ccc(Br)cc1)Nc1ccccc1Cl	69.2% (inactive)
CC/C(=C(\c1ccccc1)c1ccc(OCCNC)cc1)c1ccccc1	-97.7% (active)
COC(=O)c1nc(=S)[nH]c(C(=O)OC)c1C(=O)c1ccccn1	19.3% (inactive)
c1ccc(-c2ccc(-c3nc4ccccc4[nH]3)cc2)cc1	87% (inactive)
CC(=O)Nc1c(Cl)cc(Cl)c2c1Cc1cc([N+](=O)[O-])ccc1-2	94.9% (inactive)

SMILES	growth
CCCCCCCCCCCCC1CCC(=O)O1 (stereo not given)	105% (inactive)
Cc1cnc(Nc2ccc(OCCN3CCCC3)cc2)nc1NCc1ccco1	80.8% (inactive)
Cc1ccc(S(=O)(=O)n2cc(-c3csc(-c4cn(C)c5ncccc45)n3)c3ccccc32)cc1	38.6% (inactive)
NC(=O)SCC(=O)Nc1ccccc1-c1ccccc1	99.9% (inactive)
CC(C)(C)[Si](C)(C)OC1[C@@H](O[Si](C)(C)C(C)(C)C)[C@@H](CNC(=O)NC(=O)NC(=O)CCl)O[C@H]1n1cnc2c(NC(=O)Nc3ccccc3)ncnc21 (stereo not given in full)	106% (inactive)
COc1ccc2[nH]cc(-c3csc4nc(-c5ccccc5)cn34)c2c1	21.2% (inactive)
COC(=O)CCCNCCCn1ccc2cc(NCc3cccc(-c4ccccc4)c3C)ccc21	53.4% (inactive)
CN(C)c1ccc2cc(-c3ccc(Cl)c(Cl)c3)c(N)nc2c1	18.9% (inactive)
CC(=O)O[C@H]1CC[C@@]2(C)[C@@H](CC[C@@H]3[C@@H]2CC[C@]2(C)C=C(C=O)C[C@@H]32)C1	111% (inactive)
O=C(CCCCNC(=O)c1nc(-c2ccccc2)n(-c2ccccc2)n1)NO	55.4% (inactive)
CCOc1ccc(N2C(N)=NC(N)=NC2(C)C)cc1	-0.227% (active) and 56.3% (inactive)
S=c1nc(-c2ccccc2)oc(=NC2CCCCC2)n1C1CCCCC1	-42.1% (active)
COC12C=C/C(=C(/C(=O)OCc3ccncn3)C(=O)CCCCCCCCC3(OC)C=C/C(=C(/C(=O)OCc4ccncn4)C(=O)CCCCCCCC1)O3)O2	-45.5% (active)
OCc1cccc(-c2ccc3ncc(-c4nc(NC5CC5)ncc4F)n3c2)c1	-39.1% (active)
Nc1ncc(-c2ccc3ncnc(Nc4cncc(Cl)c4)c3c2)cn1	7.6% (active)
C[C@@H]1CC[C@@H]2[C@@H]1[C@H](OC(=O)/C=C/c1ccccc1)[C@]1(C3CCCCC3)C[C@@H](OC(=O)CO)[C@@]2(C)O1	74.1% (inactive)
COc1ccc(C2CC(c3cccc(Nc4ccnc5cc(Cl)ccc45)c3)=NN2c2ccccc2)cc1 (stereo not given)	63.3% (inactive)
Cc1ccc2c(c1)=C/C(=C\c1cc(-c3ccccc3)oc1O)C(=O)N=2	109% (inactive)
CN(C)c1ccc(/C=C2\C=C(c3ccccc3)N(CCc3ccccc3)C2=O)cc1	98.2% (inactive)
O=C(O)c1ccccc1C(=O)c1cccc2c(F)cccc12	104% (inactive)
